SMN2 splice enh: enhancers of SMN2 splice variant expression. HEK293 SMN2-luciferase splicing reporter, luminescence, 30-36 h. Potency, µM (highest dose often 46.1 µM), inactives show at the top dose activity change, positive = activation, hits mostly activators. 210,000 tested, 2.8% active; also: % of control where 0% means no effect; nearly all actives have a fitted effect of over 55% in size
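qHTS luciferase splicing reporter: luminescence rises when SMN2 exon 7 is included in transfected HEK293 cells. Compound exposure lasted 30-36 h at 37C, with 4.5 mM final sodium butyrate as control, followed by a ONE-Glo read.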
FLuc counter: firefly luciferase modulation, counter-screen for miR-21 project; purified FLuc, Km substrates, luminescence inhibition; Potency, µM (series often up to 57.5 µM), without a hit: at the highest dose activity change, negative = inhibition, actives largely listed as inhibitors; 360,000 tested, 6.9% active; AID 588342;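 also: plate controls were vehicle for no effect and reference inhibitor for full effect; nearly all actives have a fitted effect of over 55% in size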
Target sequence (P08659 whole entry, looked up): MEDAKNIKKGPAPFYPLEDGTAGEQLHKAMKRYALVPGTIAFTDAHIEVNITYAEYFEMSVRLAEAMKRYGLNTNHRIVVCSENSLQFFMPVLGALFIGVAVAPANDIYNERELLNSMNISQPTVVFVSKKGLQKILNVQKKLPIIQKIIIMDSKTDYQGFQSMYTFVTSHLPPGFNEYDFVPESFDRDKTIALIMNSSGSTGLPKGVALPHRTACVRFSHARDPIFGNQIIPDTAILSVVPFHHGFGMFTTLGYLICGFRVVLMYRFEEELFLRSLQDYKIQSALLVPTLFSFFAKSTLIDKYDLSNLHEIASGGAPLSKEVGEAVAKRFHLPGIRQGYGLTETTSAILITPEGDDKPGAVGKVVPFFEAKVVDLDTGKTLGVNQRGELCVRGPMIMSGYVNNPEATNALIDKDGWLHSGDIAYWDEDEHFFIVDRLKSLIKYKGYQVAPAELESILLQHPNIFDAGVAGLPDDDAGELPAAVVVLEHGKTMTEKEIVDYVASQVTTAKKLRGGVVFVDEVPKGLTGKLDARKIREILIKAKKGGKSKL
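Purified P. pyralis luciferase, 10 nM final, with Km-level 10 uM D-luciferin and 10 uM ATP in 50 mM Tris acetate pH 7.5, 10 mM Mg acetate, 0.01% Tween-20, 0.05% BSA; 6-point qHTS titration about 60 µM downward; luminescence read.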
NPC1 promoter act: activators of NPC1 promoter; Huh7 NPC1 promoter luciferase reporter, 24 h; Potency, µM (doses to about 9.22 µM), for inactives: at the highest dose activation, most hits filed as activators; 320,000 tested, 2.4% active; AID 485313; also: % of control where 0% means no effect; nearly all actives have a fitted effect of over 60% in size
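Luminescence read-out of NPC1 promoter-driven luciferase in stably transfected Huh7 cells; compounds delivered in DMSO and left 24 h at 37C, 5% CO2, qHTS titration format.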
ELG1 genotoxic: genotoxicity induction in ELG1-luciferase HEK293T cells. Potency, µM (highest dose often 46 µM), inactives show top-dose activity change, positive = activation, most hits filed as activators. 330,000 tested, 1.3% active. HEK293T ELG1-luciferase reporter, luminescence, 16 h; also: % of control where 0% means no effect; nearly all actives have a fitted effect of over 60% in size
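Cells (2,000/well) expressing the ELG1-luciferase fusion are dosed by pin tool and kept 16 hr at 37 °C, 5% CO2. Signal comes from ONE-Glo luciferase reagent after 30 min at room temperature.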
Rab9 promoter act: activators of Rab9 promoter; Huh7 Rab9 promoter-luciferase reporter, luminescence, 24 h; Potency, µM (titrated, usually from 9.22 µM), for inactives: at the top dose activation, negative = inhibition, actives largely listed as activators; 320,000 tested, 2.8% active; also: % of control where 0% means no effect; nearly all actives have a fitted effect of over 60% in size
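Quantitative HTS format; Huh7 Rab9-luciferase reporter cells (1500/well) receive compound 2 h post-plating, incubate 24 h at 37 °C, then get luciferase reagent for 10 min before luminescence reading.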
* hit, by the source's call; [ ] = dose if it differs, or a comment. Only some compounds are listed: those with a hit (about 7.5% of all), similar ones and a draw of the others. Calls follow the shape of the dose curve; as a rule, active = well fitted curve in the direction sought with a large enough effect; inconclusive = small, poorly fitted or top-dose-only effect, or another doubt; inactive = no such curve, though single readings can be large; an effect the other way counts as inactive or inconclusive. Potency is read from the fitted curve at half-maximal effect.

Results for Cc1cc(C(=O)CSc2nnc(-c3ccccc3F)o2)c(C)n1Cc1cccs1 ?
SMN2 splice enh: -29.6%; FLuc counter: inconclusive; NPC1 promoter act: -2.6%; ELG1 genotoxic: 0.6%; Rab9 promoter act: -5.7%

Results for Cc1noc(C)c1C(=O)Nc1nnc(-c2ccccc2)s1 ?
SMN2 splice enh: -21.8%; FLuc counter: 15.1µM*; NPC1 promoter act: 5.3%; ELG1 genotoxic: 2.4%; Rab9 promoter act: 6.1%

How did Cc1ccc(NC(=O)NNC(=O)c2ccccc2)cc1 do in these assays?
SMN2 splice enh: 25.2%; FLuc counter: -3.7%; NPC1 promoter act: 2.1%; ELG1 genotoxic: 6.8%; Rab9 promoter act: 14.6%

Results for COc1cccc(/C=C2\SC(=S)N(CC(=O)N(C)C3CCS(=O)(=O)C3)C2=O)c1 (stereo not given) ?
FLuc counter: 10.7µM*; NPC1 promoter act: -1.2%; ELG1 genotoxic: 4.6%; Rab9 promoter act: -2.1%

How did C=CCCC(=O)Nc1nc(C)c(-c2csc(Nc3cccc(OC)c3)n2)s1 do in these assays?
SMN2 splice enh: -29.1%; FLuc counter: inconclusive; NPC1 promoter act: -2.7%; ELG1 genotoxic: 1.2%; Rab9 promoter act: -10.0%

How did Cc1ccc(NC(=O)c2cccc(S(=O)(=O)N3CCN(c4ccccc4)CC3)c2)nc1 do in these assays?
FLuc counter: 2.4%; NPC1 promoter act: -5.9%; ELG1 genotoxic: 14.6µM*; Rab9 promoter act: -15.5%

How did COc1cccc(/C=N/Nc2cc(-n3nc(C)cc3-c3ccccc3)ncn2)c1O do in these assays?
SMN2 splice enh: -107.3%; FLuc counter: 12.9%; NPC1 promoter act: -31.8%; ELG1 genotoxic: -10.9%; Rab9 promoter act: -43.9%

Results for CC1CCc2c(sc3nc(SCC(=O)NCc4ccco4)nc(N)c23)C1 (stereo not given) ?
SMN2 splice enh: -20.8%; FLuc counter: 4.78µM*; NPC1 promoter act: 12.9%; ELG1 genotoxic: 13.9%; Rab9 promoter act: 2.9%

Results for COc1cccc(N2CCN(S(=O)(=O)c3ccc4nc(-c5ccccc5)[nH]c4c3)CC2)c1 ?
SMN2 splice enh: 1.2%; FLuc counter: 2.7%; NPC1 promoter act: -2.8%; ELG1 genotoxic: 18.3%; Rab9 promoter act: -0.6%

How did CCCCNC(=O)CCCCCn1c(=O)[nH]c2ccccc2c1=O do in these assays?
FLuc counter: 0.6%

How did COc1ccc(/C(C)=N/NC(=O)c2ccc(NS(=O)(=O)c3cccs3)cc2)cc1 do in these assays?
FLuc counter: 21.3µM*; NPC1 promoter act: 2.4%; ELG1 genotoxic: 1.8%; Rab9 promoter act: -2.9%

How did COc1ccc(-c2[nH]ncc2CN2C[C@@H]3CCC[C@H]2C3)c(F)c1 do in these assays?
FLuc counter: 1.2%; NPC1 promoter act: -7.3%; ELG1 genotoxic: -1.0%; Rab9 promoter act: -5.4%

What do the screens show for `Cc1csc(NC(=O)c2cnc3ccccc3n2)n1`?
FLuc counter: 2.39µM*; NPC1 promoter act: inconclusive; ELG1 genotoxic: inconclusive; Rab9 promoter act: inconclusive

How did CCOc1ccc(C2C(C(=O)c3ccco3)=C(O)C(=O)N2CCN(C)C)cc1 (stereo not given) do in these assays?
SMN2 splice enh: -9.5%; FLuc counter: 1.1%; NPC1 promoter act: -0.3%; ELG1 genotoxic: 6.6%; Rab9 promoter act: -4.0%

How did COc1cccc(CN2C(=O)CN(C3CCCCC3)C(=O)C2c2ccc(OC(C)C)c(OC)c2)c1 (stereo not given) do in these assays?
FLuc counter: -1.4%

Results for COc1ccc(-c2cc3ccccc3s2)cc1[C@H]1[C@H]2C=CC[C@@H](C)[C@@H]2C(=O)N1Cc1ccccc1 ?
FLuc counter: 1.35µM*; NPC1 promoter act: 3.16µM*; ELG1 genotoxic: inconclusive; Rab9 promoter act: 2.82µM*

How did C=C(C)C1Cc2c(C)nn(-c3cccc4ccccc34)c2C1 (stereo not given) do in these assays?
SMN2 splice enh: -19.2%; FLuc counter: -0.2%; NPC1 promoter act: -1.7%; ELG1 genotoxic: 0.0%; Rab9 promoter act: 4.2%

What do the screens show for `CCOC(=O)c1nnsc1NC(C)=O`?
SMN2 splice enh: -4.8%; FLuc counter: 0.2%; NPC1 promoter act: 0.0%; ELG1 genotoxic: -8.9%; Rab9 promoter act: -7.5%

How did CC1=NN(c2ccccc2)C(=O)/C1=C/c1c(O)n(-c2ccc(F)cc2)[nH]c1=O do in these assays?
SMN2 splice enh: -3.2%[1.84 µM]; FLuc counter: 0.601µM*; NPC1 promoter act: 24.7%; ELG1 genotoxic: inconclusive; Rab9 promoter act: 19.3%

How did N#Cc1cccc(NC(=O)Cn2cnc(S(=O)(=O)N3CCc4ccccc43)c2)c1 do in these assays?
FLuc counter: -1.6%; NPC1 promoter act: -2.7%; ELG1 genotoxic: -5.5%; Rab9 promoter act: -13.0%

How did CC(=O)Cn1nnc(-c2ccc(C(F)(F)F)cc2)n1 do in these assays?
FLuc counter: -24.5%; NPC1 promoter act: 15.7%; ELG1 genotoxic: 10.5%; Rab9 promoter act: 17.4%

What do the screens show for `Cc1ccc(-c2nc3ccccc3s2)cc1NC(=O)c1ccc2c(c1)OCO2`?
SMN2 splice enh: -4.2%; FLuc counter: 4.78µM*; NPC1 promoter act: 11.4%; ELG1 genotoxic: -1.1%; Rab9 promoter act: -3.1%

Results for O=C(Nc1nccs1)c1ccc(COc2ccccc2Br)o1 ?
SMN2 splice enh: -16.2%; FLuc counter: 19µM*; NPC1 promoter act: 27.0%; ELG1 genotoxic: inconclusive; Rab9 promoter act: inconclusive

How did NC(=O)c1cc2c3ccccc3ccn2c1-c1ccccc1 do in these assays?
FLuc counter: 21.3µM*; NPC1 promoter act: -2.1%; ELG1 genotoxic: 11.6µM*; Rab9 promoter act: -15.2%

How did CCC(=O)Nc1cccc(C2=NOC3(C2)C[C@@H](C(N)=O)N(C(=O)COc2ccc(Cl)cc2)C3)c1 (stereo not given in full) do in these assays?
FLuc counter: -3.9%; NPC1 promoter act: -4.7%; ELG1 genotoxic: 3.2%; Rab9 promoter act: -4.2%

Results for O=[N+]([O-])c1ccc(C2Oc3ccccc3C3CC(c4ccccc4)=NN32)s1 (stereo not given) ?
SMN2 splice enh: 25.1µM*; FLuc counter: 9.53µM*; NPC1 promoter act: -1.6%; ELG1 genotoxic: inconclusive; Rab9 promoter act: 20.4%

What do the screens show for `c1ccc(-c2cnc(-c3ccccc3)nc2)cc1`?
SMN2 splice enh: 7.08µM*; FLuc counter: 0.301µM*; NPC1 promoter act: 0.562µM*; ELG1 genotoxic: inconclusive; Rab9 promoter act: 0.355µM*

Results for CCOCCCNCc1ccc(OCC(=O)N2CCOCC2)c(OC)c1 ?
SMN2 splice enh: -5.5%; FLuc counter: 1.3%; NPC1 promoter act: -1.5%; ELG1 genotoxic: 2.5%; Rab9 promoter act: 2.0%

Results for Cc1nc2cc(NC(=O)c3ccco3)ccc2n1C ?
FLuc counter: 8.49µM*; NPC1 promoter act: 0.501µM*; ELG1 genotoxic: 2.31µM*; Rab9 promoter act: 0.316µM*

Results for COc1cccc(CN=C2Nc3ccccc3CS2)c1 ?
SMN2 splice enh: 14.1µM*; FLuc counter: 12µM*; NPC1 promoter act: 2.82µM*; ELG1 genotoxic: inconclusive; Rab9 promoter act: 3.16µM*

What do the screens show for `O=C(c1ccccc1)c1cnc(-c2ccc(Cl)cc2)s1`?
SMN2 splice enh: inconclusive; FLuc counter: 0.338µM*; NPC1 promoter act: 0.355µM*; ELG1 genotoxic: 2.59µM*; Rab9 promoter act: 0.316µM*

Results for C=CCn1c(Cc2nc3ccc(Cl)cc3[nH]2)n[nH]c1=S ?
FLuc counter: inconclusive; NPC1 promoter act: 9.3%; ELG1 genotoxic: 29.5%; Rab9 promoter act: -2.4%
